“And” between values parts separate entries of the source, which are not always exact repeats. Equal entries are not always repeated. Some compounds were tested as several samples or in several runs, with calls that do not always agree. The source made the active and inactive calls. Rule for the calls: active = hit-call score of the fitted dose curve at least 0.9, where 1 is the maximum; inactive = score below 0.9.
Key:
Conditions in all cases: mRNA level, 48 h; actives raise or lower the signal
CYP3A5 (gene 1577) = experiment: LTEA_HepaRG_CYP3A5: Life Technologies and Expression Analysis (LTEA) Assay for CYP3A5 using HepaRG (AID 2283493)
Summary of the method: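 Differentiated HepaRG cells in serum-free induction medium were dosed 48 h with test chemicals (8-point half-log series, top 100 uM, 0.5% DMSO, duplicate). CYP3A5 mRNA measured by qRT-PCR, normalized to ACTB, GAPDH, POLR2A; bidirectional fit versus DMSO.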

[1] = read-out: Fatty Acid-Binding Protein 1 (FABP1), FABP1 (gene 2168); experiment: LTEA_HepaRG_FABP1: Life Technologies and Expression Analysis (LTEA) Assay for Fatty Acid-Binding Protein 1 (FABP1) using HepaRG (AID 2283494)
Summary of the method: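 Differentiated human HepaRG cells were exposed in duplicate for 48 h in serum-free induction medium to 8-point half-log concentration series topping at 100 uM in 0.5% DMSO. FABP1 mRNA measured by TaqMan qRT-PCR, normalized to ACTB/GAPDH/POLR2A; bidirectional fit versus DMSO.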

[2] = read-out: Cytochrome P450 4A22 (Homo sapiens) (UniProt Q5TCH4); experiment: LTEA_HepaRG_CYP4A22: Life Technologies and Expression Analysis (LTEA) Assay for Cytochrome P450 4A22 (CYP4A22) using HepaRG (AID 2283495)
Summary of the method: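 qRT-PCR of CYP4A22 mRNA (Fluidigm TaqMan, normalized to three housekeeping genes) after 48 h chemical exposure of HepaRG cells; 8-point half-log series, top 100 uM, 0.5% DMSO vehicle. Bidirectional curve fitting vs DMSO baseline.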

[3] = read-out: Cytochrome P450 7A1 (Homo sapiens) (UniProt P22680); experiment: LTEA_HepaRG_CYP7A1: Life Technologies and Expression Analysis (LTEA) Assay for Cytochrome P450 7A1 (CYP7A1) using HepaRG (AID 2283496)
Summary of the method: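 Gene expression endpoint in human HepaRG liver cells treated for 48 h with test chemicals (up to 100 uM, 0.5% DMSO). Values come from bidirectional concentration-response fitting versus DMSO.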

[4] = read-out: Glutathione S-Transferase (GSTA2), GSTA2 (gene 2939); experiment: LTEA_HepaRG_GSTA2: Life Technologies and Expression Analysis (LTEA) Assay for Glutathione S-Transferase (GSTA2) using HepaRG (AID 2283497)
Summary of the method: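 Human HepaRG cells, plated 48 h, then exposed in serum-free induction medium for 48 h to eight half-log concentrations up to 100 uM in 0.5% DMSO, duplicate. GSTA2 mRNA by qRT-PCR, normalized to ACTB/GAPDH/POLR2A; bidirectional fit versus DMSO.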

[5] = read-out: Glutamate-cysteine ligase catalytic (GCLC), GCLC (gene 2729); experiment: LTEA_HepaRG_GCLC: Life Technologies and Expression Analysis (LTEA) Assay for Glutamate-cysteine ligase catalytic (GCLC) using HepaRG (AID 2283498)
Summary of the method: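 Differentiated human HepaRG cells, plated 48 h then switched to serum-free induction medium, were exposed in duplicate for 48 h to 8 half-log concentrations topping at 100 uM in 0.5% DMSO. GCLC mRNA was quantified by qRT-PCR against ACTB, GAPDH and POLR2A.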

[6] = read-out: growth arrest and DNA damage 45 (GADD45G), GADD45G (gene 10912); experiment: LTEA_HepaRG_GADD45G: Life Technologies and Expression Analysis (LTEA) Assay for growth arrest and DNA damage 45 (GADD45G) using HepaRG (AID 2283499)
Summary of the method: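 Differentiated human HepaRG cells in serum-free induction medium were exposed for 48 h to 8 half-log concentrations up to 100 uM in 0.5% DMSO, in duplicate. GADD45G mRNA was measured by TaqMan qRT-PCR, normalised to ACTB, GAPDH and POLR2A, and fitted bidirectionally against DMSO.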

[7] = read-out: Glutamate-cysteine ligase regulatory (GCLM), GCLM (gene 2730); experiment: LTEA_HepaRG_GCLM: Life Technologies and Expression Analysis (LTEA) Assay for Glutamate-cysteine ligase regulatory (GCLM) using HepaRG (AID 2283500)
Summary of the method: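 Differentiated human HepaRG cells exposed 48 h in serum-free induction medium to 8-point half-log concentrations (top 100 uM, 0.5% DMSO), in duplicate. GCLM mRNA quantified by qRT-PCR, normalized to ACTB, GAPDH, POLR2A; bidirectional fitting versus DMSO.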

[8] = read-out: Glutathione S-transferase M3 (GSTM3), GSTM3 (gene 2947); experiment: LTEA_HepaRG_GSTM3: Life Technologies and Expression Analysis (LTEA) Assay for Glutathione S-transferase M3 (GSTM3) using HepaRG (AID 2283501)
Summary of the method: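 Differentiated HepaRG cells in serum-free induction medium were exposed in duplicate for 48 h to 8 half-log concentrations up to 100 uM in 0.5% DMSO. GSTM3 mRNA was measured by TaqMan qRT-PCR, normalized to ACTB/GAPDH/POLR2A, and fitted bidirectionally versus DMSO.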

[9] = read-out: Heat shock 70 kDa protein 1 (HSPA1A), gene 3303; experiment: LTEA_HepaRG_HSPA1A: Life Technologies and Expression Analysis (LTEA) Assay for Heat shock 70 kDa protein 1 (HSPA1A) using HepaRG (AID 2283502)
Summary of the method: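 Differentiated human HepaRG cells in serum-free induction medium were exposed in duplicate for 48 h to eight concentrations (top 100 uM, half-log steps, 0.5% DMSO). HSPA1A mRNA was quantified by qRT-PCR, normalized to ACTB, GAPDH and POLR2A, and fitted bidirectionally against DMSO.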

[10] = read-out: Hypoxia-inducible factor 1-alpha (Homo sapiens) (UniProt Q16665); experiment: LTEA_HepaRG_HIF1A: Life Technologies and Expression Analysis (LTEA) Assay for Hypoxia-inducible factor 1 (HIF1A) Trancription factor using HepaRG (AID 2283503)
Summary of the method: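 HepaRG, 48 h exposure, 8-pt half-log series from 100 uM, 0.5% DMSO vehicle, duplicates. Readout: HIF1A transcript by qRT-PCR (Fluidigm array), housekeeping-normalised. Bidirectional curve fit vs DMSO baseline.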

[11] = read-out: 3-Hydroxy-3-Methylglutaryl-CoA Synthase 2 (HMGCS2), HMGCS2 (gene 3158); experiment: LTEA_HepaRG_HMGCS2: Life Technologies and Expression Analysis (LTEA) Assay for 3-Hydroxy-3-Methylglutaryl-CoA Synthase 2 (HMGCS2) using HepaRG (AID 2283504)
Summary of the method: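 Differentiated human HepaRG cells were exposed in duplicate for 48 h in serum-free induction medium to eight concentrations (top 100 uM, half-log steps, 0.5% DMSO). HMGCS2 mRNA was quantified by TaqMan qRT-PCR, normalised to ACTB, GAPDH and POLR2A, then fitted bidirectionally against DMSO.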

HGF (gene 3082) = experiment: LTEA_HepaRG_HGF: Life Technologies and Expression Analysis (LTEA) Assay for Hepatocyte Growth Facto (HGF) using HepaRG (AID 2283505)
Summary of the method: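 Differentiated human HepaRG cells in serum-free induction medium were exposed in duplicate for 48 h to eight concentrations (top 100 uM, half-log steps, 0.5% DMSO). HGF mRNA was quantified by qRT-PCR, normalized to ACTB, GAPDH and POLR2A.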

[12] = read-out: Insulin Like Growth Factor 1 (IGF1), IGF1 (gene 3479); experiment: LTEA_HepaRG_IGF1: Life Technologies and Expression Analysis (LTEA) Assay for Insulin Like Growth Factor 1 (IGF1) using HepaRG (AID 2283506)
Summary of the method: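 Differentiated human HepaRG cells were dosed for 48 h in serum-free induction medium with 0.5% DMSO, eight half-log concentrations up to 100 uM, in duplicate. IGF1 mRNA was quantified by qRT-PCR normalized to ACTB, GAPDH, POLR2A; bidirectional fitting versus DMSO.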

[13] = read-out: Intercellular Adhesion Molecule 1 (ICAM1), ICAM1 (gene 3383); experiment: LTEA_HepaRG_ICAM1: Life Technologies and Expression Analysis (LTEA) Assay for Intercellular Adhesion Molecule 1 (ICAM1) using HepaRG (AID 2283507)
Summary of the method: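 Differentiated HepaRG cells in serum-free induction medium were exposed in duplicate for 48 h to eight half-log concentrations up to 100 uM in 0.5% DMSO. Transcript levels were measured by qRT-PCR normalized to ACTB, GAPDH and POLR2A; bidirectional fits relative to DMSO.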

[14] = read-out: Insulin-like growth factor-binding protein 1 (IGFBP1), IGFBP1 (gene 3484); experiment: LTEA_HepaRG_IGFBP1: Life Technologies and Expression Analysis (LTEA) Assay for Insulin-like growth factor-binding protein 1 (IGFBP1) using HepaRG (AID 2283508)
Summary of the method: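 Differentiated human HepaRG cells in serum-free induction medium were exposed in duplicate for 48 h to eight concentrations, top 100 uM with half-log dilutions, in 0.5% DMSO. Transcript levels came from qRT-PCR normalised to ACTB, GAPDH and POLR2A, fitted bidirectionally against DMSO.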

[15] = read-out: Interleukin 6 (IL6), IL6 (gene 3569); experiment: LTEA_HepaRG_IL6: Life Technologies and Expression Analysis (LTEA) Assay for Interleukin 6 (IL6) using HepaRG (AID 2283509)
Summary of the method: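 Differentiated human HepaRG cells, plated 48 h then switched to serum-free induction medium, were exposed in duplicate for 48 h to eight half-log concentrations up to 100 uM in 0.5% DMSO. IL6 mRNA measured by qRT-PCR, normalized to ACTB/GAPDH/POLR2A.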

[16] = read-out: Interleukin 6 Receptor (IL6R), IL6R (gene 3570); experiment: LTEA_HepaRG_IL6R: Life Technologies and Expression Analysis (LTEA) Assay for Interleukin 6 Receptor (IL6R) using HepaRG (AID 2283510);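 for AC50: TaqMan qRT-PCR signal normalized to ACTB GAPDH and POLR2A housekeeping genes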
Summary of the method: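 Differentiated human HepaRG cells, plated 48 h then switched to serum-free induction medium, were dosed in duplicate for 48 h at eight half-log concentrations up to 100 uM in 0.5% DMSO. IL6R mRNA quantified by qRT-PCR, normalized to ACTB/GAPDH/POLR2A; bidirectional fit versus DMSO.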

[17] = read-out: Potassium channel subfamily K member 1 (KCNK1), KCNK1 (gene 3775); experiment: LTEA_HepaRG_KCNK1: Life Technologies and Expression Analysis (LTEA) Assay for Potassium channel subfamily K member 1 (KCNK1) using HepaRG (AID 2283511)
Summary of the method: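 Differentiated human HepaRG cells in serum-free induction medium were exposed in duplicate for 48 h to 8 half-log concentrations up to 100 uM in 0.5% DMSO. KCNK1 mRNA was measured by TaqMan qRT-PCR, normalized to ACTB, GAPDH and POLR2A, and fitted bidirectionally versus DMSO.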

[18] = read-out: Keratin 19 (KRT19), KRT19 (gene 3880); experiment: LTEA_HepaRG_KRT19: Life Technologies and Expression Analysis (LTEA) Assay for Keratin 19 (KRT19) using HepaRG (AID 2283512)
Summary of the method: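 Differentiated human HepaRG cells, plated 48 h, were exposed in duplicate for 48 h in serum-free induction medium to eight half-log concentrations up to 100 uM in 0.5% DMSO. KRT19 mRNA was quantified by qRT-PCR, normalized to ACTB, GAPDH and POLR2A, and fitted bidirectionally versus DMSO.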

Measured: AC50

Hypoxia-inducible factor 1-alpha (Homo sapiens), sequence (Q16665 whole entry, looked up): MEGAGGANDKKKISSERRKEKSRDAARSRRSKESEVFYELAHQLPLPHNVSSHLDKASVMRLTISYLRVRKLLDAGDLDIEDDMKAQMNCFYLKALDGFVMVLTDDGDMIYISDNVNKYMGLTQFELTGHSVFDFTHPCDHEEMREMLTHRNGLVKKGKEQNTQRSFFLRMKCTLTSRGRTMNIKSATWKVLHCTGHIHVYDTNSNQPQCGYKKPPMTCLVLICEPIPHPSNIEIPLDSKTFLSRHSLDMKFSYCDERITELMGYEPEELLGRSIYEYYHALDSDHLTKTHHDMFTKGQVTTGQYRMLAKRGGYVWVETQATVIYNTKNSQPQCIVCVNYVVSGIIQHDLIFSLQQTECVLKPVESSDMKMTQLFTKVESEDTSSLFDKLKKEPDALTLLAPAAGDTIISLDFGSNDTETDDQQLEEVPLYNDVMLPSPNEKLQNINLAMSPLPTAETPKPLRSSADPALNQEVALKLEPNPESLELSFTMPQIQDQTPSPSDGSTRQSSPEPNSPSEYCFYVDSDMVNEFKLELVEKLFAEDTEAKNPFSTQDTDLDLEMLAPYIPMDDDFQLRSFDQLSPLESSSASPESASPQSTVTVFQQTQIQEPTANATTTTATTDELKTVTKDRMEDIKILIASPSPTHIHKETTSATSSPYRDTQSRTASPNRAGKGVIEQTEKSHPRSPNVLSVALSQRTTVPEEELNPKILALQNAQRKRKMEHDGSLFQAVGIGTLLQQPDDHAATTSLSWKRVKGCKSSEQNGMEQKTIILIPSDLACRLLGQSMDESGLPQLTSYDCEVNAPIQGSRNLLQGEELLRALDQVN

S=C(S)NCCNC(=S)S.[Mn+2].[S-]C([S-])=NCCN=C([S-])[S-].[Zn+2]
inactive: [5] | [7] | [8] | [9] | [10] | HGF (gene 3082) | [17] | [18]
active: CYP3A5 (gene 1577) 1.94 µM and 1.32 µM and 700 nM | [1] 1.18 µM and 1.26 µM and 1.71 µM | [2] 1.38 µM and 1.35 µM | [3] 1.57 µM and 1.44 µM and 1.47 µM | [4] 890 nM and 1.14 µM and 997 nM | [6] 3.67 µM and 2.31 µM and 3.97 µM | [7] 25000 nM | [8] 827 nM | [9] 1.21 µM and 4.71 µM | [10] 1630 nM | [11] 2.25 µM and 1.36 µM and 1.93 µM | HGF (gene 3082) 3.68 µM and 9.89 µM | [12] 1.35 µM and 1.45 µM and 2.57 µM | [13] 1.8 µM and 2.09 µM and 2.17 µM | [14] 56.2 nM and 104 nM and 174 nM | [15] 1.73 µM and 1.92 µM and 2.15 µM | [16] 1.55 µM and 1.5 µM and 1.32 µM | [18] 5.39 µM and 11.4 µM

CCCOC(=O)c1ccc(C(=O)OCCC)nc1
inactive: CYP3A5 (gene 1577) | [1] | [2] | [3] | [4] | [5] | [6] | [7] | [8] | [9] | [10] | [11] | HGF (gene 3082) | [12] | [13] | [14] | [15] | [16] | [17] | [18]

— PubChem BioAssay (EPA / NIEHS)
